This is a sample that favours compounds with a hit; in the whole collection about 0.2% have one here.
Pf gametocyte: late stage P. falciparum gametocyte viability inhibitors, primary screen, ATP luminescence, HTS | P. falciparum stage V gametocytes, 24 h | inhibition, % at 10.9 µM | hit rate 0.065% among 150,000 | AID 743093, 2013;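 active = inhibition above the mean plus 3 SD of compounds within the control limits, set per campaign, cut at about 38% in these data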;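 also: 0% = DMSO wells and 100% = medium only without gametocytes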
Bim-Bcl-XL: inhibitors of Bim-Bcl-XL binding, primary screen, biochemical, multiplexed, bead flow cytometry, human Bcl-XL; AID 1007, 2008; Bim peptide-Bcl-XL binding, fluorescence; hit rate 0.04% among 190,000; inhibition, % at 10 µM; Bcl-2-like protein 1 (Homo sapiens), Q07817
Bcl-W Bim block: inhibitors of Bim binding to Bcl-W, primary screen, biochemical, multiplexed, bead-based flow cytometry; Bcl-2-like protein 2 (Homo sapiens), Q92843; inhibition, % at 10 µM; hit rate 0.02% among 190,000; Bim peptide-Bcl-W binding;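 also: 0% = bound tracer without compound and 100% = peptide blocker; higher means less fluorescent Bim peptide bound to Bcl-W beads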
Target sequence (Q92843 whole entry, looked up): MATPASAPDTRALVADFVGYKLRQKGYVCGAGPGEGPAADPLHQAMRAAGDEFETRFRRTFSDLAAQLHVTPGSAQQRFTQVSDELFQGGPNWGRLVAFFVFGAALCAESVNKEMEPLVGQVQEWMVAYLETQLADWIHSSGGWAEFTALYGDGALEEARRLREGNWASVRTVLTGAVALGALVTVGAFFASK
Bcl-B Bim block: inhibitors of Bim-Bcl-B binding, primary screen, biochemical, multiplexed, human Bcl-2 family. Bcl-2-like protein 10 (Homo sapiens), Q9HD36. bead-based flow cytometry, Bim peptide-Bcl-B binding. inhibition, % at 10 µM. hit rate 0.073% among 190,000;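 also: 0% = tracer peptide without compound and 100% = reference inhibitor peptide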
Bfl-1 Bim block: inhibitors of Bim binding to Bfl-1, primary screen, biochemical, multiplexed, bead-based flow cytometry; Bcl-2-related protein A1 (Homo sapiens), Q16548; AID 1008, 2008; Bim-Bfl-1 binding inhibition; inhibition, % at 10 µM; hit rate 0.12% among 190,000;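 also: 0% = wells without compound plus tracer and 100% = blocker peptide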
Target sequence (Q16548 whole entry, looked up): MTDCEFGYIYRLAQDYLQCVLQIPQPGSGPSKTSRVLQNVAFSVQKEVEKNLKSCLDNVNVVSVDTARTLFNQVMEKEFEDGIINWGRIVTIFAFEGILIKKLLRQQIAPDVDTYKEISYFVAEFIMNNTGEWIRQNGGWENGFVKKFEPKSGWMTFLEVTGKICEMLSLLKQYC
Bcl-2 Bim block: inhibitors of Bim-Bcl-2 binding, primary screen, biochemical, multiplexed, human Bcl-2 family; Apoptosis regulator Bcl-2 (Homo sapiens), P10415; Bead-based flow cytometry, Bim peptide-Bcl-2 binding; inhibition, % at 10 µM; hit rate 0.06% among 190,000; AID 950, 2007; in the data active = inhibition above about 40%;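 also: 0% = no compound wells with probe peptide and 100% = reference peptide inhibitor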
* marks the source's active call; other numbers are inactive results; x = no result shown. Rule as the data show it, unless noted: active = inhibition above about 40%.

SMILES | Pf gametocyte | Bim-Bcl-XL | Bcl-W Bim block | Bcl-B Bim block | Bfl-1 Bim block | Bcl-2 Bim block
COc1ccc(Nc2nc(N3CCCC3)c3ccccc3n2)cc1 | 1.1 | 3.0 | 0.0 | 6.0 | 5.0 | 5.0
CCOC(=O)c1c2c3c(cccc3[nH]c1=O)C(=O)c1ccccc1-2 | x | 23.0 | 16.0 | 4.0 | 5.0 | 10.0
CCNCc1ccccc1OCc1ccccc1 | 8.6 | 1.0 | -2.0 | -2.0 | -3.0 | 0.0
COc1ccc(Cc2nnc(NC(=O)c3ccccc3Cl)s2)cc1OC | -2.2 | x | x | x | x | x
Cc1ccc(C)[n+](CC(=O)c2ccc(-c3ccccc3)cc2)c1 | 13.0 | -1.0 | 2.0 | 0.0 | -3.0 | -4.0
Cc1ccc(S(=O)(=O)N2CCCCC2)cc1NC(=O)COC(=O)c1ccccc1F | 7.8 | 11.0 | 8.0 | 74.0* | 48.0* | 78.0*
CC(=O)NC(=O)Nc1sc(=S)n(C)c1C | -10.1 | 49.0* | 37.0 | 33.0 | 56.0* | 34.0
O=C1CCCC2=C1C(c1ccc(O)cc1)c1c(ccc3ccccc13)N2 (configuration not stated) | -10.7 | -2.0 | 1.0 | -6.0 | -1.0 | -1.0
Cc1ccc(/C=C/C2=Cc3c(sc(NC(=O)CSc4n[nH]c(N)n4)c3C#N)C(C)(C)C2)o1 | x | 16.0 | 26.0 | 7.0 | 47.0* | 19.0
O=C1CCCC(=O)C1CS(=O)(=O)c1ccccc1 | 38.7* | 0.0 | -1.0 | 2.0 | -2.0 | 1.0
CCc1nnc(NS(=O)(=O)c2ccc(NC(=S)NC(=O)/C=C/c3ccccc3)cc2)s1 | 41.1* | -10.0 | -8.0 | -6.0 | -10.0 | -5.0
CCOc1cc(NC(=S)NCC2CCCO2)c(OCC)cc1NC(=O)c1ccc(OC)cc1 (configuration not stated) | -5.8 | -3.0 | -3.0 | -7.0 | -12.0 | -9.0
CCC(=O)N(CC)C1=C(O)c2ccccc2C(=O)C1=O | x | 5.0 | 10.0 | 11.0 | 52.0* | 7.0
CCC(=O)c1ccc(OCC(=O)NC2(C#N)CCCCC2)cc1 | -3.0 | 0.0 | 0.0 | 0.0 | -5.0 | -2.0
COc1cc(/C=N/Nc2nn3cnnc3c3ccccc23)ccc1O | x | 42.0* | 27.0 | 27.0 | 3.0 | 8.0
COc1cc(NCCCCCCCN)c2ncccc2c1 | x | 49.0* | 48.0* | 71.0* | 36.0 | 51.0*
COc1cc(C=Nc2cccc(C)c2)c(O)c([N+](=O)[O-])c1 | -10.6 | 30.0 | 23.0 | 58.0* | 42.0* | 44.0*
CCN(CC)c1ccc(Nc2nc(N3CCOCC3)c3ccccc3n2)cc1 | -35.5 | -2.0 | 23.0 | -33.0 | 54.0* | 11.0
O=S(=O)(Nc1nc2ccccc2nc1Nc1cccc(S(=O)(=O)N2CCCCC2)c1)c1ccccc1 | -5.0 | -3.0 | 2.0 | -1.0 | 3.0 | -5.0
CSc1nnc2c3cc(C)ccc3n(Cc3ccccc3)c2n1 | -10.4 | 14.0 | 18.0 | 39.0 | 20.0 | 48.0*
NC(=O)c1ccc[n+](CC(=O)c2ccc(F)cc2)c1 | 14.1 | x | x | x | x | x
O=C(c1ccc(COc2ccccc2Br)o1)N1N=C(C(F)F)CC1(O)C(F)F (configuration not stated) | 48.8* | -4.0 | -1.0 | -3.0 | 0.0 | -5.0
C[C@H]1[C@H](c2ccccc2)C[C@@H](C(=O)O)C1(C)C | -2.6 | x | x | x | x | x
Oc1ccc(C2=Nn3c(nnc3-c3ccco3)SC2)cc1O | x | 55.0* | 35.0 | 36.0 | 15.0 | 17.0
O=C(Nc1ccccc1)Nc1ccc2ncoc2c1 | -3.8 | 59.0* | 14.0 | 52.0* | 13.0 | 41.0*
SMILES | Pf gametocyte | Bim-Bcl-XL | Bcl-W Bim block | Bcl-B Bim block | Bfl-1 Bim block | Bcl-2 Bim block
Cc1ccc(S(=O)(=O)N(C)c2c(C)ccc(S(=O)(=O)N3CCN(C)CC3)c2C)cc1 | -2.9 | -5.0 | -4.0 | -4.0 | 0.0 | -1.0
CCOC(=O)c1ccc(NC(=O)CSCCC(=O)O)cc1 | x | 61.0* | 62.0* | 84.0* | 50.0* | 90.0*
Cc1ccc(C)n1-c1sc2c(c1C#N)CCC(C)C2 (configuration not stated) | 38.3* | -7.0 | 1.0 | -9.0 | -16.0 | -9.0
C=CCOC(=O)C1=C(C)NC(=O)NC1c1ccc(O)cc1 (configuration not stated) | 9.5 | x | x | x | x | x
O=C(O)c1cc2c(ccc3ccccc32)oc1=O | -0.3 | -7.0 | 4.0 | -5.0 | -7.0 | -6.0
COc1ccc(N2C(=O)CSC23C(=O)N2CCCc4cccc3c42)cc1 (configuration not stated) | 42.1* | -2.0 | 1.0 | -2.0 | -7.0 | -5.0
CC(C)=C1C(=O)NN(c2ccc(C)c(Cl)c2)C1=O | -0.6 | 50.0* | 48.0* | 56.0* | 43.0* | 36.0
